DT40 TDP1 CPT – DT40-hTDP1 cell growth loss with CPT; Potency, µM (highest dose often 46.2 µM), inactives show at the highest dose activity change, negative = growth inhibition, actives largely listed as inhibitors; actives 12% (n = 420,000); chicken DT40 Tdp1-/-;hTDP1 cells + 20 nM CPT, ATP luminescence, 48 h; AID 686979; further: potency means the concentration at half of the fitted maximal effect; nearly all actives have a fitted effect of over 55% in size
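Chicken DT40 Tdp1-/- cells stably complemented with human TDP1 were seeded at 400 cells/well in medium containing 20 nM camptothecin, exposed to pin-transferred compounds, and grown at 37 °C for at least 48 hr. Viability was read as ATP luminescence.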
HT1080 IDH1KD tx – kills HT-1080 cells with IDH1 knockdown | Potency, µM (titrated, usually from 46.1 µM), for inactives: top-dose activity, negative = toxicity, hits mostly cytotoxic | AID 686971 | actives 2% (n = 360,000) | HT-1080 IDH1 knockdown viability, ATP luminescence, 48 h;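 further: potency means the concentration at half of the fitted maximal effect; 0% = DMSO wells and -100% = cell-free medium wells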
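In this qHTS, HT-1080 cells depleted of IDH1 are exposed for 48 h at 37 °C to compound titrations. Toxicity is scored from CellTiter-Glo luminescence, with DMSO as full viability and medium alone as none.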
TDP1 cell noCPT – qHTS for Inhibitors of human tyrosyl-DNA phosphodiesterase 1 (TDP1): qHTS in cells in absence of CPT | DT40 Tdp1-/- hTDP1 cells, no CPT, ATP luminescence, 48 h | Potency, µM (series often up to 46.2 µM), inactives show at the highest dose activity change, negative = growth inhibition, actives largely listed as inhibitors | actives 15% (n = 420,000) | AID 686978, 2013; further: potency means the concentration at half of the fitted maximal effect; nearly all actives have a fitted effect of over 55% in size
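Chicken DT40 Tdp1-/- cells complemented with human TDP1, screened without camptothecin (DMSO vehicle only), 400 cells/well. Compounds pin-transferred, cells incubated at 37 °C for at least 48 hr. Growth read as ATP-dependent luminescence (CellTiter-Glo, 30 min at RT).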
HT1080NT lethal – kills 2HG-producing HT-1080-NT fibrosarcoma cells | HT-1080-NT fibrosarcoma viability, CellTiter-Glo ATP luminescence, 48 h | Potency, µM (doses to about 46.1 µM), for the others: top-dose activity, negative = less viability, most hits filed as cytotoxic | actives 1.6% (n = 360,000) | AID 686970;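 further: NT is the 2HG producing partner of a matched IDH1 knockdown line; potency means the concentration at half of the fitted maximal effect; 0% = DMSO-treated cells and -100% = media-only wells without cells; nearly all actives have a fitted effect of over 55% in size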
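HT-1080-NT; 750 cells/well; 5% FBS RPMI; 48 h compound, 37 degrees C; CellTiter-Glo luminescence; curve fitting and curve-class assignment.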
ALOX12 inh – inhibitors of human 12S-lipoxygenase ALOX12. P18054. AID 1671190. actives 1.1% (n = 580,000). Potency, µM (doses to about 108 µM), for the others: top-dose activity change, negative = inhibition, usual class: inhibitors. purified 12hLO, xylenol orange hydroperoxide absorbance; further: potency means the concentration at half of the fitted maximal effect
Target sequence (P18054 whole entry, looked up): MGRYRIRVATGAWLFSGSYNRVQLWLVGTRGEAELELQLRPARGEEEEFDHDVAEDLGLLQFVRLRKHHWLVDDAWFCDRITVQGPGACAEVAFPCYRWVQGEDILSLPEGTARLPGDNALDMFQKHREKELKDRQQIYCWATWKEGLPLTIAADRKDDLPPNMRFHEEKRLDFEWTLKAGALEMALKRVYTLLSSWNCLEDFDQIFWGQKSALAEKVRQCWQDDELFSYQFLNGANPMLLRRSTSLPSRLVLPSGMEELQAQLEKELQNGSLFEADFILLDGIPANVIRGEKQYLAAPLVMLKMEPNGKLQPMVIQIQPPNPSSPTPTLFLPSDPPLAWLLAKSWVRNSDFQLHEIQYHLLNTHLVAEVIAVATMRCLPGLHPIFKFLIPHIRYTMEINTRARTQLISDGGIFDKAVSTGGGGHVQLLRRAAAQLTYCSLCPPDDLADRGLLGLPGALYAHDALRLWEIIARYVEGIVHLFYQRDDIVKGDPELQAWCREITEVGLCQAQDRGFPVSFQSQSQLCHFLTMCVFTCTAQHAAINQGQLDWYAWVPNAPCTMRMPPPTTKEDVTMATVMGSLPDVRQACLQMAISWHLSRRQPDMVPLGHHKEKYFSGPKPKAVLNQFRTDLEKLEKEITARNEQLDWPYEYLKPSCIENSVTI
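Purified human 12hLO (150 nM final) in 25 mM Hepes, 0.01% Triton X-100, pH 7.0 was preincubated 15 min at room temperature with compound. Then 40 uM arachidonic acid was added, 30 min. Hydroperoxide was read by Fe-XO absorbance ratio 573/405 nm.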
IL1B secr inh – inflammasome signaling inhibition, IL-1 beta readout. AID 743279. activity change, % at 57.5 µM. actives 4.7% (n = 360,000). THP-1 LPS/ATP IL-1B secretion, AlphaLISA, 16 h; stronger effect = lower value; in the data active means activity change below about -50%; inconclusive means mostly about -30% to -49%
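THP-1 cells pretreated 1 hr with compounds (up to 57.5 uM final), then stimulated with LPS (250 ng/mL final) plus ATP (1.25 mM final); secreted IL-1B measured by AlphaLISA after 16 hr, decreased signal indicating inhibition.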
* marks the source's active call; other numbers are inactive results; ? = inconclusive; · = no result shown; [ ] = another dose, or the depositor's remark. Shown is part of a subset that was picked to be rich in hits. Unless noted, the call rests on the fitted dose curve; in most records, active means well fitted curve in the direction sought with a large enough effect; inconclusive means small, poorly fitted or top-dose-only effect, or another doubt; inactive means no such curve, though single readings can be large; an effect the other way counts as inactive or inconclusive. Unless noted, on the % scale 0 is the no-effect control and ±100 the full control effect.

SMILES	DT40 TDP1 CPT	HT1080 IDH1KD tx	TDP1 cell noCPT	HT1080NT lethal	ALOX12 inh	IL1B secr inh
CCN(C(=O)c1cc(Cl)ccc1OC)C1CCCCC1	?	-14.7%	23.1µM*	-2.7%	0.0%	18.1
COc1cc(NC(=O)c2nccn2C)cc(C(=O)Nc2cccc(C(F)(F)F)c2)c1	?	?	6.51µM*	?	?	61.2
N#CCC(=O)Nc1ccc(C(=O)OCC(=O)N2CCN(c3ccccc3)CC2)cc1	·	·	·	·	-1.2%	·
COc1ccccc1-c1nc(-c2nnn3c2COC(c2ccc(Cl)cc2)C3)no1 (configuration not stated)	·	·	·	·	6.3%	·
Cc1ccc(S(=O)(=O)Nc2ccc(Br)cc2/C=N/n2cnnc2)cc1	?	?	29.1µM*	12.6µM*	44.7µM*	10.8
CCn1c(=O)cc(OCC(=O)N2CCN(c3ccc(C(C)=O)cc3)CC2)c2ccccc21	-2.8%	·	-11.3%	·	-21.4%	·
Cc1nn(-c2ccc([N+](=O)[O-])cc2)c2c1C(c1ccc(OC(F)F)cc1)N1C(=N2)C(=O)Nc2ccccc21 (configuration not stated)	5.17µM*	-0.9%	4.61µM*	2.7%	-14.1%	?
COc1ccc(OCC(O)Cn2c(=N)n(CCN3CCCCC3)c3ccccc32)cc1 (configuration not stated)	13µM*	?	18.4µM*	18.4µM*	?	-57.5*
CCc1ccc(NC(=O)CCn2c(=O)c3cccn3c3ccccc32)cc1	23.1µM*	?	18.4µM*	?	29.3%	50.3
NC(=O)[C@H](Cc1cccs1)NC(=O)C1=C[C@@H](NC(=O)c2cnccn2)[C@@H](O)[C@H](O)C1	·	·	·	·	11.9%[176 µM]	·
CC(C)N(Cc1nccn1C)C(=O)c1cc(COc2ccc(-n3cncn3)cc2)on1	-23.7%	-0.2%	?	-2.5%	-17.3%	0.0
C/C=C/CC(C)C(O)C1C(=O)NC(CC)C(=O)N(C)CC(=O)N(C)C(CC(C)C)C(=O)NC(C(C)C)C(=O)N(C)C(CC(C)C)C(=O)NC(C)C(=O)NC(C)C(=O)N(C)C(CC(C)C)C(=O)N(C)C(CC(C)C)C(=O)N(C)C(C(C)C)C(=O)N1C (configuration not stated)	·	·	·	·	-6.2%	·
O=C(CSc1nnc(-c2cccnc2)o1)c1cc2ccccc2oc1=O	?	2.2%[9.24 µM]	?	3.1%	0.0%	14.9
Cc1ccn(Cc2cc(C(=O)O)c3ccccc3n2)n1	·	·	·	·	42.0%	·
O=c1[nH]c(N/N=C\c2ccc3c(c2)OCO3)nc2ccccc12	?	-11.3%	23.1µM*	1.8%	?	-24.3
CC(=O)c1ccc2c(c1)OCCOCCOc1ccccc1OCCOCCO2	18.4µM*	-4.1%	23.1µM*	-15.2%	0.0%	-15.0
CC(C)N(Cc1nc(-c2ccc(Cl)cc2)no1)C(=O)c1ccco1	?	·	23.1µM*	·	-16.0%	·
Cc1ccc2nc(NC(=O)C3CCN(c4ncnc5sc(C)c(C)c45)CC3)sc2c1	13µM*	-2.2%	?	-4.5%	·	5.5
COc1ccc(OC)c(NC(=O)Cn2nc(C)c3ccccc3c2=O)c1	-4.8%	1.0%	-14.3%	9.5%	15.7%	0.0
O=C1ON=C(c2cccc([N+](=O)[O-])c2)/C1=C/c1ccc(O)cc1	11.6µM*	?	13µM*	?	7.94µM*	-99.8*
Cc1ccc(NC(=O)C2CC(=O)N(Cc3ccccc3)C2)cc1S(=O)(=O)N1CCCCCC1 (configuration not stated)	29.1µM*	-28.8%	?	-20.4%	-7.4%	-52.0*
CCCOc1ccc(NC(=O)CC2C(=O)N(c3ccccc3)C(=O)N2CCC(C)C)cc1 (configuration not stated)	?	·	14.6µM*	·	-18.6%	·
O=C1CCCN1CCCNC(=S)Nc1ccc(Nc2ccccc2)cc1	-3.8%	-1.5%	-7.5%	-4.7%	-7.3%	-16.3
COc1ccc(S(=O)(=O)NCc2cccnc2)cc1	-17.5%	0.6%	3.4%	-4.6%	48.6%	28.7
COc1ccccc1N1CCN(c2nc(C)cc(C)c2C#N)CC1	-12.9%	-7.8%	-24.8%	0.8%	5.7%	4.3

Screens as filed in PubChem.
